The full list was thinned out, with hits kept by preference.
Tgondii IFNg – T. gondii growth inhibition under IFN-gamma | Toxoplasma gondii growth in IFN-gamma-treated host cells; hits give low values | activity change, negative = inhibition, % (test concentration not listed) | AID 1259416 | 69,000 compounds, 3.8% hits; in the data active = activity change below about -70%, passing the limit was not always enough;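 also: host cells are HeLa cells infected with Toxoplasma gondii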
Of the large screens only hits and unclear results are named; the others gave an inactive call; ! = a repeat was not active.

Cc1nc(Cl)c(Cc2ccccc2)c(N2CCCC2)n1	none
COc1c(F)cc(C2CC(=O)Nc3c2c(C(C)C)nn3C)cc1Cl (centres undefined)	none
COC(=O)c1cc(OC)c(OC)cc1NS(=O)(=O)c1cccs1	none
COc1ccc(-c2ccccc2OC(C)C(N)=O)cn1 (centres undefined)	none
O=S(=O)(NCCc1csc(-c2cccc(F)c2)n1)c1ccccc1Cl	none
CCS(=O)(=O)N1CCN(c2nc(N(C)C)nc3c2CCNC3)CC1	none
Cc1ccc(C2c3[nH]c4ccccc4c3CCN2C(=O)c2ccc3c(c2)OCO3)cc1 (centres undefined)	none
O=C(Oc1ccc(Cl)cc1)c1cscc1Sc1ccc(Cl)cc1	Tgondii IFNg -101.4
O=c1c(-c2ccc(O)cc2)coc2cc(O)cc(O)c12	none
Cc1nc(-c2ccc(F)cc2)sc1CCNC(=O)c1ccc(C(F)(F)F)cc1	none
CCOc1ccc(C2c3[nH]c4ccccc4c3CCN2C(=O)c2cccc(F)c2)cc1 (centres undefined)	Tgondii IFNg -112.8
Cc1cc(C(=O)N2C[C@H]3C[C@@H]4[C@@](C2)(CN(CCC(C)C)S4(=O)=O)O3)no1	none
Cc1cccc(N(C)CCC(=O)Nc2ccc(N3CCCS3(=O)=O)cc2)c1	none
CCCSc1ccc2nc(NC(=O)OC)[nH]c2c1	Tgondii IFNg -78!
Cc1[nH]c2c(CN3CCC(N)(C(=O)O)C3)cccc2c1C (centres undefined)	none
COc1ccccc1CN1CCC2(CC1)CC(NS(=O)(=O)C1CC1)CCO2 (centres undefined)	none
O=C(Nc1ccccc1F)c1nc(Nc2ccc(Cl)cc2)c2ccccc2n1	none
Cc1cccc(NC(=O)CN2C(=O)CCc3cc(S(=O)(=O)N4CCCCC4)ccc32)c1	none
O=C(c1ccc(-n2nc(C(F)(F)F)c3c2CCCC3)cc1)N1CCC2(CC1)OCCO2	none
COc1cc(N2CCCC3(CCCC(=O)N3)C2)ncn1 (centres undefined)	none
CC(C)CCN1Cc2c(C(=O)Nc3cccc(F)c3)ncn2-c2ccccc2S1(=O)=O	Tgondii IFNg -83.5
O=C(Nc1ccc(-c2nc(-c3ccccc3)co2)cc1)Nc1cccc(Cl)c1	none
Cc1cc(C(=O)NC(c2nc3c4c(C)c(C)oc4ncn3n2)C(C)C)cs1 (centres undefined)	none
O=C(Cc1ccccc1)N1CCC2(CC(=O)N(c3ccccc3)C2)C1 (centres undefined)	none
O=C(CN1C(=O)CCc2cc(S(=O)(=O)N3CCCCC3)ccc21)Nc1ccccc1	none
CCc1c(C)nn(CC(=O)N2CCC3(CCCNC3)C2)c1C (centres undefined)	none
COc1ccc(NC(=O)c2sc3ccccc3c2C2CCN(C(C)=O)C2)cc1 (centres undefined)	none
CN(C)CCNC(=O)c1cc2cc(S(=O)(=O)N(C)C)ccc2n1Cc1ccncc1	none
COc1ccc(NC(=O)Nc2ccc(-c3nc(-c4ccccc4)co3)cc2)cc1Cl	none
CSc1sc(C2=NNC(O)(C(F)(F)F)C2)c2c1C(=O)CCC2(C)C (centres undefined)	Tgondii IFNg -96
Cc1nc(-c2ccc(Cl)cc2)sc1CCNC(=O)C(=O)Nc1cc(F)ccc1F	none
CCN1CCC2(CC1)OC(=O)C(C)=C2C(=O)Nc1ccc(C)cc1	none
C=CCN1CCC2(CC1)CC(NCc1ccc(C)s1)c1ccccc1O2 (centres undefined)	none
CCc1ccc(NC(=S)Nc2ccc(Cl)cc2C(=O)c2ccccc2)cc1	Tgondii IFNg -96
Cc1ccc(N2CC3(CCN(C(=O)c4cccc5cccnc45)C3)CC2=O)cc1 (centres undefined)	none
Cc1ccc(-c2cc(O)c3c(c2)CN(C(=O)CCCn2cncn2)CCO3)cc1	Tgondii IFNg -75.7
Cc1nc(-c2ccc(Cl)cc2)sc1CCNC(=O)c1cccc(C(F)(F)F)c1	none
COc1ccccc1NC(=O)C1CC(C2CCCN(Cc3cccc(C)c3)C2)N(C)C1 (centres undefined)	none
COCc1cnc2n1CCN(C(=O)COc1ccccc1)C2C (centres undefined)	none
Cc1cc(C)n2nc(C)c(C(=O)N3CCCC4(CC3)CNC(=O)O4)c2n1 (centres undefined)	none
COc1ccc(S(=O)(=O)CCNC(=O)c2nc3ccccc3n(C)c2=O)cc1	none
Cc1noc(C)c1NC(=O)Nc1ccc2c(c1)C(=O)N([C@H](C)CO)C[C@@H](C)[C@H](CN(C)S(=O)(=O)c1cccs1)OCCCC[C@H](C)O2	none
COc1ccc2c(c1)NC1(CCN(C(=O)Cc3ccc(C)cc3)CC1)c1cccn1-2	none
c1ccc(-c2cc3ncnc(N4CCSCC4)c3s2)cc1	Tgondii IFNg -99
COCC(NC(=O)c1sc2ncn(C)c(=O)c2c1C)c1ccnn1C (centres undefined)	none
Cc1cc(C)c(-c2cnc(-n3cnnc3)c(C)c2)c(C)c1	Tgondii IFNg -78.3
CC1(C(=O)N2CCOCC2)CN(C(=O)c2ccc3nsnc3c2)CCO1 (centres undefined)	none
O=C(c1ccccc1F)N1CCc2c([nH]c3ccccc23)C1c1ccc(F)cc1 (centres undefined)	none
CC1Cc2ccccc2N1c1ncnc2c1nnn2Cc1ccccc1Cl (centres undefined)	Tgondii IFNg -94
O=C(COC(=O)c1cc2ccccc2oc1=O)c1ccc(Cl)cc1Cl	none
CC1(C)NC(=O)N(CC(=O)Nc2ccc(N3CCCCC3)c(C(F)(F)F)c2)C1=O	none
CCOC(=O)[C@@]12CCCN(S(=O)(=O)CC)C[C@@H]1CN(C(C)C)C2	none
CS(=O)(=O)c1ccc(-c2ccc(Cn3ccnc3)cc2)cc1	none
CCc1nc(NC(=O)Cc2sc(C)nc2-c2ccccc2)sc1C	none
CC1=C(C(=O)Nc2ccc(Cl)c(Cl)c2)C2(CCN(Cc3ccccc3)CC2)OC1=O	Tgondii IFNg -93
CC(NCC(=O)Nc1ccc(Cl)cc1F)c1nc(-c2ccccn2)no1 (centres undefined)	none
c1ccc(-c2nnc(-c3nc(NCCN4CCOCC4)c4ccccc4n3)o2)cc1	none
